Eleven compounds from PubChem BioAssay (Tox21) can be followed below.

Inconclusive results are not listed. A number with no mark means an inactive call. The source made the active and inactive calls. Unless noted, calls come from the whole dose curve; as a rule, active = well fitted curve in the direction sought with a large enough effect in the repeat runs; inconclusive = weak or mixed curves; inactive = no such curve, though single readings can be large; an effect the other way counts as inactive or inconclusive.

Assay [1] deals with Retinoic acid receptor RXR-alpha (Homo sapiens) (UniProt P19793). In words: qHTS assay to identify small molecule agonists of the RXR signaling pathway (AID 1159527; calls by dose curve; note: nearly all actives have a fitted effect of over 35% in size). An outline of the steps:
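Agonist-mode beta-lactamase reporter assay: HEK 293T RXR-alpha-UAS-bla cells treated 16 hr at 37 C with compounds, 9-cis retinoic acid as positive control. LiveBLAzer FRET substrate, 405 nm excitation, 460/530 nm emission.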
Background: Quantitative high-throughput screening tests each substance at several concentrations.

Assay [2] can be described thus: qHTS assay to identify small molecule antagonists of the retinoid acid receptor (RAR) signaling pathway - cell viability counter screen (AID 1159551). Note: nearly all actives have a fitted effect of over 35% in size. An outline of the steps: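 ATP-based viability, C3RL4 cells, 6 h at 37 C with 1 uM final retinol co-added after compound; luminescence read 30 min post CellTiter-Glo, RT.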
Assay [3] is described as follows: qHTS assay to identify small molecule antagonists of the estrogen related receptor (ERR) signaling pathway from Tox21 library - cell viability counter screen (AID 1224834). Note: nearly all actives have a fitted effect of over 30% in size. A digest of the protocol:
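Compounds in DMSO were pinned onto ERR cells that had been incubated for 6 h, and the plates were held at 37 C for 17.5 h. CellTiter-Fluor reagent was then added and fluorescence was measured after 30 min.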

The target in assay [4] is Luciferin 4-monooxygenase (Photinus pyralis) (UniProt P08659). In words: qHTS assay to identify small molecule inhibitors of firefly luciferase (AID 1224835). Note: series mostly up to about 120 µM; nearly all actives have a fitted effect of over 25% in size. A digest of the protocol:
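Biochemical qHTS: compounds run as interplate titrations against purified firefly enzyme, with D-luciferin and ATP each at its KM concentration. Light output recorded by CCD imaging.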

Assay [5] is described as follows: qHTS assay to identify small molecule agonists of the constitutive androstane receptor (CAR) signaling pathway - cell viability counter screen (AID 1224836). Note: series mostly up to about 92 µM; nearly all actives have a fitted effect of over 45% in size. An outline of the steps: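 Cell viability multiplexed with the CAR agonist screen: CellTiter-Fluor fluorescence after 23 hr at 37 C. HepG2-CYP2B6-hCAR cells got compounds at 15 concentrations with PK11195 at 0.75 uM final.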

The nature of assay [6]: qHTS assay to identify small molecule antagonists of the constitutive androstane receptor (CAR) signaling pathway - cell viability counter screen (AID 1224837). Note: series mostly up to about 92 µM; nearly all actives have a fitted effect of over 45% in size. An outline of the steps: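 Cells are seeded, rested 4 hr at 37 C/5% CO2, dosed with compound (15-point series) and 50 nM CITCO, incubated a further 23 hr, and then CellTiter-Fluor reagent is added before fluorescence is read. The line is HepG2 with stable hCAR and CYP2B6-2.2kb.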

Assay [7] deals with Nuclear receptor subfamily 1 group I member 3 (Homo sapiens) (UniProt Q14994). Kind of assay: qHTS assay to identify small molecule antagonists of the constitutive androstane receptor (CAR) signaling pathway (AID 1224838).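 Note: HepG2 cells stably expressing hCAR with CYP2B6 luciferase reporter stimulated by CITCO; nearly all actives have a fitted effect of over 40% in size.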 Note: potency is the fitted concentration of half-maximal effect. A digest of the protocol:
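Luminescence from a CYP2B6-2.2kb promoter reporter in hCAR-expressing HepG2 cells reflects CAR signaling. Cells received compounds at 15 concentrations and 50 nM CITCO (final), then incubated 24 h at 37 C/5% CO2.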

Assay [8] has the same target. In words: qHTS assay to identify small molecule agonists of the constitutive androstane receptor (CAR) signaling pathway (AID 1224839). Note: nearly all actives have a fitted effect of over 15% in size. Note: potency is the fitted concentration of half-maximal effect. An outline of the steps:
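Luminescent ONE-Glo read-out after 24 hr, 37 C exposure of double-stable HepG2-CYP2B6-hCAR reporter cells to a 15-point compound series, in the presence of 0.75 uM PK11195 (final).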

A short description of assay [9]: qHTS assay to identify small molecule antagonists of the estrogen related receptor signaling pathway with the pleiotropic PPARgamma coactivator (PGC) from Tox21 10K library - cell viability counter screen (AID 1224840; active = well fitted cell-killing curve with a large enough effect in the repeat runs, not every such curve was filed as active; note: nearly all actives have a fitted effect of over 40% in size). A digest of the protocol:
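Cell viability is measured by CellTiter-Fluor fluorescence in PGC/ERR cells that receive compounds after a 6-hour attachment period and are then incubated 17.5 hours at 37 C.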

A short description of assay [10]: qHTS assay to identify small molecule antagonists of the estrogen related receptor signaling pathway with the pleiotropic PPARgamma coactivator (PGC) from Tox21 10K library (AID 1224841; call rule not given here; note: actives are mostly falling curves and most rising ones were filed inactive; nearly all actives have a fitted effect of over 50% in size; note: potency is the fitted concentration of half-maximal effect). An outline of the steps: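 Cells stably carrying the PGC/ERR reporter, seeded at 2,000 per well, received pin-transferred compounds 6 h post-plating. Exposure lasted 18 h at 37 C. Signal: One-Glo luminescence.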

The nature of assay [11]: qHTS assay to identify small molecule agonists of the estrogen related receptor signaling pathway with the pleiotropic PPARgamma coactivator (PGC) from Tox21 10K library (AID 1224842). Note: nearly all actives have a fitted effect of over 15% in size. A digest of the protocol: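 PGC/ERR reporter cell line, 2,000 cells per well, incubated 6 h at 37 C before 23 nL compound in DMSO was added. After 18 h at 37 C, One-Glo luminescence read following 30 min at room temperature.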

The nature of assay [12]: qHTS assay to identify small molecule antagonists of the retinoic acid receptor (RAR) signaling pathway (AID 1159552; note: nearly all actives have a fitted effect of over 50% in size; note: potency is the fitted concentration of half-maximal effect). A digest of the protocol: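 Luminescent RARE reporter read-out in C3RL4 cells: 6 hr co-treatment at 37 C of test compounds with retinol at 1 uM final. Cells plated overnight beforehand; luciferase reagent incubated 30 min at room temperature before reading.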

Assay [13] can be described thus: qHTS assay to identify small molecule agonists of the retinoic acid receptor (RAR) signaling pathway (AID 1159553). A digest of the protocol: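 Quantitative high-throughput format: the Tox21 10K library was tested on C3RL4 RARE-luciferase cells for 6 hr at 37 C and 5% CO2, with luminescence measured after a 30 min room-temperature reagent step.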
Assay [14] is described as follows: qHTS assay to identify small molecule agonists of the RXR signaling pathway - cell viability counter screen (AID 1159529). Note: series mostly up to about 77 µM; nearly all actives have a fitted effect of over 50% in size. An outline of the steps: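 CellTiter-Glo luminescence gave viability in the wells also read for beta-lactamase. Cells (RXR-alpha-UAS-bla HEK 293T, 2% charcoal-stripped FBS medium) had 5 hr plating, then 16 hr compound exposure at 37 C; tetraoctyl ammonium bromide served as positive control.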

Assay [15] is described as follows: qHTS assay to identify small molecule antagonists of the estrogen related receptor (ERR) signaling pathway - cell viability counter screen (AID 1224818).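 Note: series mostly up to about 46 µM; viability measured after 17.5 h of compound exposure.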 A digest of the protocol: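 Quantitative high-throughput viability counter screen in ERR cells. Compounds (DMSO) incubated 17.5 h at 37 C; read-out was CellTiter-Fluor fluorescence.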
Assay [16] can be described thus: qHTS assay to identify small molecule antagonists of the estrogen related receptor signaling pathway with the pleiotropic PPARgamma coactivator (PGC) cell viability counter screen (AID 1224822; note: series mostly up to about 46 µM). An outline of the steps: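 Cytotoxicity in the PGC/ERR cell line is assessed with CellTiter-Fluor, read as fluorescence intensity 30 min after reagent addition, following 17.5 h compound treatment at 37 C.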

Retinoic acid receptor RXR-alpha (Homo sapiens), sequence (P19793 whole entry, looked up): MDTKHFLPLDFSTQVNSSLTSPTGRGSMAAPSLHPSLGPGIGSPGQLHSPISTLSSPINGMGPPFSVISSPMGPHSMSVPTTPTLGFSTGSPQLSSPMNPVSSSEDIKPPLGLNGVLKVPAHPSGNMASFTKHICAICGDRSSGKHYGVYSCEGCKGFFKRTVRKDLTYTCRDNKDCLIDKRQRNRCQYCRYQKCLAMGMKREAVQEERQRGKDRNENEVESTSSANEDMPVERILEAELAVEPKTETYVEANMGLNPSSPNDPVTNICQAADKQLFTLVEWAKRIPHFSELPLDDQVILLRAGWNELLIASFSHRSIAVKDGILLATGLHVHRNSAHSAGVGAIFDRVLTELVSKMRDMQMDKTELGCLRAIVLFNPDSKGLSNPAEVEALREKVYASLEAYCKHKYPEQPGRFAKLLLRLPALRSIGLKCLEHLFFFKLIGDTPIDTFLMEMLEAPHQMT
Nuclear receptor subfamily 1 group I member 3 (Homo sapiens), sequence (Q14994 whole entry, looked up): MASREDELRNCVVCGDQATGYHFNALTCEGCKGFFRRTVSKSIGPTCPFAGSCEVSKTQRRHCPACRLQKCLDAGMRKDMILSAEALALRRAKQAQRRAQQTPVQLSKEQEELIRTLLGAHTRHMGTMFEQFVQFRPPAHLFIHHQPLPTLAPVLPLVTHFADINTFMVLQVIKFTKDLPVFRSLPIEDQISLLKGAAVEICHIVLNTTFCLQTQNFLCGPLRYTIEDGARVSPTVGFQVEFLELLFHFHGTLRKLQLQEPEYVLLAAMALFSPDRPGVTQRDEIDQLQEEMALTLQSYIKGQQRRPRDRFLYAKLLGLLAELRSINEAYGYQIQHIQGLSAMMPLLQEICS
Luciferin 4-monooxygenase (Photinus pyralis), sequence (P08659 whole entry, looked up): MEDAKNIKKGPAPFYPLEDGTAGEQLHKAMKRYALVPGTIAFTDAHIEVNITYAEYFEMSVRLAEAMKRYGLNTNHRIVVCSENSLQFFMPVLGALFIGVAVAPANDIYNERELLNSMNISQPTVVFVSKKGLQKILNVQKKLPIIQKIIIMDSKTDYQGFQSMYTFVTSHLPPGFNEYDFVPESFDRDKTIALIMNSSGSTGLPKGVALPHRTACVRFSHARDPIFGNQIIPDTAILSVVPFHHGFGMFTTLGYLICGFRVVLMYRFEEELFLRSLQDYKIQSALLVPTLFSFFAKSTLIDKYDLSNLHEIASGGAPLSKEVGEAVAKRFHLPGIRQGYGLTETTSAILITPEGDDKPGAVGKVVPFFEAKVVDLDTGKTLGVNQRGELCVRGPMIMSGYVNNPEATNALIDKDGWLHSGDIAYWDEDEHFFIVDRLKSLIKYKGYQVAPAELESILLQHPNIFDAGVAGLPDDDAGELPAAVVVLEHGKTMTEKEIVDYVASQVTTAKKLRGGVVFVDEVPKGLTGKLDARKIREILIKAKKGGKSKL

As to `CCCCCCCCC=O`, the Potency entry in assay [1], in [3], in assay [4], in assay [7], in assay [8] and in [10] was “inactive” in each case. Also, the Potency entry in assay [11] is “inactive”. Further, the outcome in assay [2], in assay [5], in [6] and in assay [9] was inactive.
On to `COC[C@H](c1ccc(C(F)(F)F)cc1)N1CCN(C2(C)CCN(C(=O)c3c(C)ncnc3C)CC2)C[C@H]1C`, for which the Potency entry in assay [1], in assay [3], in assay [4], in [7], in assay [8] and in assay [10] was “inactive” each time. For the same compound, the Potency entry in assay [11] is “inactive”. Besides, the result in assay [2], in assay [5], in [6] and in assay [9] was inactive.
As for `COc1ccc(NC(C)=O)cc1`, the Potency result in assay [1], in assay [12], in assay [13], in [3] and in assay [4] was “inactive” throughout. Also, the result in assay [2], in assay [5], in assay [6] and in [9] was inactive.
Consider `CCCCCN(CCCCC)C(=O)C(CCC(=O)O)NC(=O)c1ccc(Cl)c(Cl)c1` (stereo unspecified), for which the Potency entry in [14], in [12], in [13], in [3], in assay [4] and in assay [7] was “inactive” in each case. Further, in assay [8], the Potency result was “inactive”. Also, the compound was called inactive in assay [2], in assay [15], in assay [16], in assay [5], in [6] and in assay [9].
On to `COC(=O)C1=C(C)NC(C)=C(C(=O)OCC(C)=O)C1c1ccccc1[N+](=O)[O-]` (stereo unspecified), for which the Potency entry in assay [1], in [12], in assay [13], in [3], in assay [4] and in [7] was “inactive” in each case. The Potency result in [8], in [10] and in assay [11] was “inactive” each time. Moreover, the call in assay [5], in assay [6] and in [9] was inactive.
In the case of `O=S(=O)(c1cccc2cnccc12)N1CCCNCC1`, the Potency result in assay [1], in [13], in [3], in assay [4], in [8] and in assay [11] was “inactive” each time. The Potency in assay [12] is 29.8 µM (active); in assay [7], 13.3 µM (active); in [10] it was 23.7 µM (active). The result in assay [9] was inactive.
Turning to `CCO[Si](CCCN=C=O)(OCC)OCC`, the Potency result in assay [14], in [12], in [13], in assay [3], in [4] and in assay [7] was “inactive” in each case. The Potency entry in [8] and in [10] was “inactive” in each case. Also, the outcome in [2], in assay [5], in assay [6] and in assay [9] was inactive.
For `O=[N+]([O-])c1ccc(Oc2ccc([N+](=O)[O-])cc2)cc1`, the Potency entry in assay [14], in [12], in assay [13], in assay [3], in assay [4] and in assay [7] was “inactive” throughout. Also, the Potency result in assay [8] and in assay [10] was “inactive” each time. In addition, the call in [2], in assay [5], in [6] and in assay [9] was inactive.
Turning to `CCOC(=O)Cn1c(=O)sc2cccc(Cl)c21`, the Potency result in [14], in assay [12], in assay [13], in assay [3], in assay [4] and in assay [7] was “inactive” throughout. Also, the Potency entry in [10] was “inactive”. Besides, the outcome in assay [2], in assay [6] and in [9] was inactive. For the same compound, in assay [8], the Potency was 54.5 µM (active).
In the case of `CNC(=O)c1c(I)c(NC(=O)CCCCC(=O)Nc2c(I)c(C(=O)O)c(I)c(C(=O)NC)c2I)c(I)c(C(=O)O)c1I`, the Potency entry in assay [14], in assay [12], in assay [13], in assay [3], in assay [4] and in assay [7] was “inactive” in each case. Further, the Potency entry in [8], in assay [10] and in assay [11] was “inactive” throughout. Moreover, the compound was called inactive in assay [5], in [6] and in assay [9].
For the compound `CCCCCCCCCCCCCCC`, the Potency entry in assay [14], in [12], in [13], in [3], in assay [4] and in assay [7] was “inactive” throughout. Further, the Potency result in [8], in assay [10] and in assay [11] was “inactive” in each case. For the same compound, the call in assay [2], in assay [5], in assay [6] and in assay [9] was inactive.
